In PubChem BioAssay (NCI) one finds growth inhibition data, which are given here for 40 compounds.

This is part of a sample that, as a whole, favours compounds with a hit. Of some 79,000 tested, about 15% had one in any assay. Values without a mark were called inactive. Activity calls are given as the source filed them. No stated cut-off is given here; in the data, active means growth inhibition above about 70%; inactive means the rest.

The assay in a line: NCI Yeast Anticancer Drug Screen. Data for the bub3 strain (AID 167). To be noted: S. cerevisiae bub3 mutant strain, at 50.0 µM, hits give high values. As to the method:
Growth inhibition of yeast strains with defined genetic alterations is measured as a screen for potential anti-cancer activity. Selected strains with alterations in DNA damage repair or cell cycle control were exposed to compounds and growth inhibition was measured relative to vehicle treated controls. The strain used in this assay is bub3
As to `O=CN1CCN(C=S)CC1`, the growth inhibition is 2.6%.

As for `C/C(CC(=O)c1ccccc1)=C1\C(=O)NN(c2ccccc2)C1=O`, the growth inhibition was 64.6%.

Regarding `Cc1cc2ccccc2c[n+]1CC(=O)CC([O-])(C(F)(F)F)C(F)(F)F`, the growth inhibition is 16.4%.

On to `Cn1c(=O)c(CC(O)C(Cl)(Cl)Cl)nc2ccccc21` (stereo not given), for which the growth inhibition is 18.9%.

`O=C(Cc1ccccc1)NC(=O)Nc1ccccc1`: the growth inhibition is -3.1%.

Take `ClCc1c(-c2ccccc2)nn(-c2ccccc2)c1CCl`: the growth inhibition was 57.5%.

In the case of `CC[O-].CC[O-].O=C([CH-]C(=O)c1ccccc1)CCCCCCC(=O)[CH-]C(=O)c1ccccc1.[Ti+4]`, the growth inhibition is 4.95%.

In the case of `Cc1noc2ncnc(NCCCN(C)C)c12`, the growth inhibition was 1.55%.

Regarding `O=C(c1ccccc1)C12CCC3CC(CC(C3)C1)C2`, the growth inhibition was 16.4%.

As to `Fc1ccc(F)c(C(Nc2nncs2)Nc2nncs2)c1`, the growth inhibition was 8.45%.

Regarding `COC(=O)c1cc(OC)c(O)c(OC)c1`, the growth inhibition is 4.05%.

Regarding `CN(C)C=Nc1cccc2c1NSN2`, the growth inhibition is 13.4%.

With `O=c1ccnc2ccc3n[nH][nH]c3c12`, the growth inhibition was -14.2%.

For the compound `C=C(Cl)COC(=O)C(C)O` (stereo not given), the growth inhibition was -7.4%.

`CCN(CC)CCC(=O)O[C@H]1CC[C@H](CC(C)[C@H]2CC(=O)C(C)C=C(C)[C@H](OC(=O)CCN(CC)CC)C(OC)C(=O)[C@@H](C)CC(C)/C=C/C=C/C=C(C)C(OC)CC3CC[C@H](C)[C@](O)(O3)C(=O)C(=O)N3CCCCC3C(=O)O2)CC1OC` (stereo not given in full): the growth inhibition is 91.5% (active).

As for `O=C(O)C12CCCCC1CCCC2` (stereo not given), the growth inhibition is -0.75%.

For `C[N+](C)(CCO)CCN1c2ccccc2Sc2ccccc21`, the growth inhibition is -14.6%.

With `CCCc1cc2c3c(c(=O)oc2cc1O)CCCCC3`, the growth inhibition was -9.8%.

`CCCCN(CCCC)CC(O)c1cc2ccc(Cl)cc2nc1-c1ccc(Cl)cc1` (stereo not given): the growth inhibition was -6.15%.

In the case of `O=C(NCc1ccc([N+](=O)[O-])cc1)c1ccccc1`, the growth inhibition is 0.85%.

On to `O=C(CN1CCCCC1)NC(=O)c1ccccc1`, for which the growth inhibition is 0.65%.

Turning to `O=C(COc1cc(Cl)c(Cl)cc1Cl)Oc1ccccc1`, the growth inhibition was 8.5%.

As for `CC(C)(C)NC(=O)Oc1ccc2ccccc2c1`, the growth inhibition was 10.3%.

Regarding `O=C(c1ccccc1)c1oc(CO)cc(=O)c1O`, the growth inhibition was -3.9%.

With `CC(=O)Nc1nnc(SCc2ccccc2)s1`, the growth inhibition was 3.4%.

For the compound `O=C1c2ccccc2C(=O)N1/N=C1/SC(=Nc2ccccc2)C(=Nc2ccccc2)N1c1ccccc1`, the growth inhibition is 14.8%.

As to `N#CCc1ccccc1C(C#N)C(=O)CCC(=O)C(C#N)c1ccccc1CC#N` (stereo not given), the growth inhibition is 6.75%.

Regarding `CCN1C(=O)/C(=C/c2ccc(OCC(=O)O)cc2)SC1=S`, the growth inhibition was -2.2%.

Turning to `CCN(C(=S)Nc1cccc(OC)c1)c1ccccc1`, the growth inhibition is -17.1%.

In the case of `Cc1ccc(C)c(NC(=O)OC/C=C/c2ccccc2)c1`, the growth inhibition is 26.7%.

Consider `O=c1c(=[n+]2ccc(=C([O-])c3ccccc3)cc2)/c(=N/S(=O)(=O)c2ccccc2)c(=O)c2ccccc12`, for which the growth inhibition was 12.8%.

Turning to `O=C1C=C/C(=N\N=C(c2ccccc2)c2ccccc2)O1`, the growth inhibition is -42.7%.

Consider `CCOP(=O)(OCC)C1C(C)N1C(=O)Nc1ccccc1` (stereo not given), for which the growth inhibition is -11.7%.

Regarding `N=C(N)/N=C(/C=C/c1ccccc1)CC1OC(=O)c2ccccc21` (stereo not given), the growth inhibition is -28.8%.

For the compound `CSC(C(OC(C)=O)C(OC(C)=O)C(OC(C)=O)C(COC(C)=O)OC(C)=O)n1cnc2c(=S)nc[nH]c21` (stereo not given), the growth inhibition is -0.45%.

Take `CCCCCCCCCCCCCCCCCCNC(=O)Nc1cc(C(C)C)ccc1C`: the growth inhibition was -2.7%.

`O=C1c2ccccc2C(=O)C2CC(c3ccccc3)=CCC12` (stereo not given): the growth inhibition is 52.9%.

As for `COC(=O)C1C(C(=O)OC)C(C(=O)OC)C1C(=O)OC` (stereo not given), the growth inhibition is 1.4%.

For `Nc1nnc2nc(CC(=O)c3ccccc3[N+](=O)[O-])c(CC(=O)c3ccccc3[N+](=O)[O-])nn12`, the growth inhibition is -27.4%.

Take `CCOC(=O)C12CCCC1(O)N(NC(=O)c1ccccc1)C(C)=C2C(=O)OC` (stereo not given): the growth inhibition is 2.95%.
